The record followed here is PubChem BioAssay (NCATS).

Each structure is given as a SMILES string. Records with an inconclusive call do not appear. The source made the active and inactive calls. Unless noted, the call rests on the fitted dose curve; in most records, active means well fitted curve in the direction sought with a large enough effect; inconclusive means small, poorly fitted or top-dose-only effect, or another doubt; inactive means no such curve, though single readings can be large; an effect the other way counts as inactive or inconclusive. Where only a bound is given, the exact number is not on record here.

For assay [1], the target named is Lysosomal acid glucosylceramidase (Homo sapiens) (UniProt P04062). The assay is described as follows: Glucocerebrosidase-p2 (AID 348; in the data active means potency below about 10 µM; further: potency means the concentration at half of the fitted maximal effect). To be noted: purified GBA, blue fluorogenic substrate, 40 min. An outline of the steps:
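Compounds titrated from 0.6 nM upwards against 0.2 nM enzyme in pH 5.9 citric acid/KH2PO4, taurocholate, tween-20; blue fluorogenic substrate 80 uM, 40 min room temperature, stopped and read Ex 365/Em 440 for AC50.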

Assay [2] is described as follows: AP1 Signaling Pathway (AID 357; active means well fitted curve in either direction with a large enough effect, not every such curve was filed as active;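 further: ME-180 reporter cells stimulated with EGF at its EC50 level; on the % scale 0 is the no-effect control and ±100 the full control effect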). The conditions noted are these: ME-180 AP-1-bla reporter, EGF-induced, beta-lactamase ratio, 5 h; at 7.69 µM (top of the series) unless noted. An outline of the steps:
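A ratiometric CCF4 readout (405 nm excitation; 460 and 530 nm emission) quantified AP-1-driven beta-lactamase in ME-180 cells after 5 h with compound and EC50 EGF; AC50 values were derived for activators and inhibitors.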

Assay [3] is described as follows: Stat Signaling Pathway (AID 446; active means well fitted curve in either direction with a large enough effect, not every such curve was filed as active;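 further: ME-180 cervical cancer cells given 40 pM IL-6 alongside compound; SIE-controlled beta-lactamase reporter measured as 460/530 nm FRET emission ratio; on the % scale 0 is the no-effect control and ±100 the full control effect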). To be noted: ME-180 SIE beta-lactamase reporter, IL-6 stimulated, 5 h; at 7.69 µM (top of the series) unless noted. The gist of the method:
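ME-180 cells carrying a SIE-driven beta-lactamase reporter are stimulated with 40 pM IL-6 for 5 h at 37C in the presence of compound. The 460/530 nm FRET substrate ratio is read after 2.5 h at RT. Data are normalised to 300 pM IL-6 and to 125 nM JAK inhibitor controls.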

Assay [4] deals with Glucocorticoid receptor (Homo sapiens) (UniProt P04150). The assay is described as follows: GR-GFP Redistribution (AID 450;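 active means compounds whose dose series gives a full or clear partial fitted curve of increased nuclear translocation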; further: potency means the concentration at half of the fitted maximal effect). The conditions noted are these: U2OS GR-GFP nuclear translocation, laser cytometry, 2 h.
For assay [5] the target is unchanged. The assay is described as follows: GR-EFC Redistribution (AID 451; calls by dose curve; further: potency means the concentration at half of the fitted maximal effect). The conditions noted are these: CHO-K1 GR-EFC translocation, beta-gal luminescence, 2 h. An outline of the steps:
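CHO-K1 cells expressing nuclear EA and GR-ED fragments of b-gal; compounds titrated up to 46 uM final, 2 h at 37 C. GR nuclear translocation read as complemented b-gal luminescence after 1 h RT detection.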

Assay [6] concerns the target Mitogen-activated protein kinase 10 (Mus musculus) (UniProt Q61831). Nature of the assay: JNK3 AlphaScreen Assay (AID 530; active means well fitted curve in either direction with a large enough effect, not every such curve was filed as active;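 further: kinase came from lysate of stimulated human HepG2 cells; signal reports phosphorylation of biotinylated GST-cJun 1-79 at Ser73 with 10 µM ATP; on the % scale 0 is the no-effect control and ±100 the full control effect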). The conditions noted are these: JNK3 lysate, c-Jun phosphorylation; series mostly up to 57.1 µM. An outline of the steps:
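Pre-activated (IL-1β/TNFα) JNK3 in HepG2 lysates phosphorylates biotin-GST-cJun(1-79), 10 uM ATP; anti-phospho-cJun(Ser73) AlphaScreen read at room temperature, pH 7.6 Tris buffer. Compounds pre-incubated 15 min as titrations.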
In general terms: In Alpha technology, singlet oxygen from a donor bead excites a nearby acceptor bead.

Assay [7] addresses 3',5'-cyclic-AMP phosphodiesterase 4B (Homo sapiens) (UniProt Q07343). Nature of the assay: qHTS Assay for Inhibitors of PDE-IV (AID 607; active means well fitted activation curve with a large enough effect in the main read-out, with a control signal flat, not every such curve was filed as active; further: % of control where 0% means no effect). To be noted: HEK293 ACTOne CNG channel cells, membrane potential fluorescence; series mostly up to 22.9 µM. The gist of the method:
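HEK293 ACTOne cells with CNG channel (1000/well), endogenous PDE4; membrane potential dye, compounds up to 22.9 uM final. Fluorescence Ex 535/Em 590; RO 20-1724 (100 uM final) as reference.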
(qHTS replaces the single test concentration by a dilution series.)

Assay [8] is described as follows: qHTS Assay for Lipid Storage Modulators (AID 1519; calls by dose curve). The conditions noted are these: Drosophila S3 cells, BODIPY lipid droplet/cell ratio, laser cytometry, cells loaded with oleic acid; for activity change, negative = inhibition: at 57.5 µM (top of the series). The gist of the method: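 Cells seeded at 5,000 per well were treated with compounds over a concentration series and loaded with oleic acid (400 uM, as added). Lipid droplet fluorescence (488 nm excitation, 500-530 nm channel) was read by laser-scanning cytometry and normalized to 20 uM Triacsin C.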

Assay [9] deals with Dual specificity protein kinase CLK4 (Homo sapiens) (UniProt Q9HAZ1). Nature of the assay: qHTS Assay for Inhibitors of CDC-like Kinase 4 (Kinase-Glo Assay) (AID 1770). Further: nearly all actives have a fitted effect of over 65% in size. Further: potency means the concentration at half of the fitted maximal effect. To be noted: recombinant Clk4, Kinase-Glo ATP depletion luminescence; series mostly up to 66.7 µM. The gist of the method: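 Substrate mix (RS peptide 100 uM, ATP 1 uM) dispensed, compound pinned in, then Clk4 added to 25 nM final. Incubated 4.5 h at RT; Kinase-Glo reagent added, luminescence read after 5 min.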

Assay [10] has the same target. The assay is described as follows: qHTS Assay for Inhibitors of CDC-like Kinase 4 (ADP-Glo Assay) (AID 1771). Further: nearly all actives have a fitted effect of over 70% in size. Further: potency means the concentration at half of the fitted maximal effect. To be noted: recombinant CLK4, ADP-Glo luminescence; series mostly up to 80 µM. An outline of the steps: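 Luminescence from ADP-Glo reports ADP produced by 25 nM Clk4 acting on 100 uM RS repeat peptide with 1 uM ATP over 1 hr at room temperature; residual ATP is depleted before ADP is converted to ATP for detection.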

Assay [11] has the same target. The assay is described as follows: qHTS Assay for Inhibitors of CDC-like Kinase 4 (ADP-FP Assay) (AID 1795). Further: nearly all actives have a fitted effect of over 60% in size. Further: potency means the concentration at half of the fitted maximal effect. The conditions noted are these: Transcreener ADP fluorescence polarization; series mostly up to 50 µM. The gist of the method:
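Clk4 6.25 nM; RS peptide 100 uM; ATP 1 uM; 25 mM Tris pH 7.5, 10 mM MgCl2; 1 h reaction. ADP detected via antibody/orange tracer FP displacement; TG003 positive control.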

The target in assay [12] is Ubiquitin carboxyl-terminal hydrolase 1 (Homo sapiens) (UniProt O94782). Nature of the assay: Inhibitors of USP1/UAF1: Pilot qHTS (AID 504865).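 Further: rhodamine fluorescence freed from ubiquitin-rhodamine substrate followed over time; top concentration of the series differs between compounds; on the % scale 0 is the no-effect control and ±100 the full control effect; nearly all actives have a fitted effect of over 35% in size.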 The conditions noted are these: purified USP1/UAF1, Ub-rhodamine cleavage fluorescence; series mostly up to 54.9 µM. An outline of the steps: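 In 50mM HEPES pH 7.8 containing 0.5mM EDTA, 1mM TCEP, 0.1 mg/ml BSA and 0.01% Tween-20, 1nM USP1/UAF1 is exposed to compound for 15 min, then Ub-Rho (150nM final) is added and fluorescence is read over time.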

Assay [13] is described as follows: Primary qHTS for small molecule stabilizers of the endoplasmic reticulum resident proteome: Secreted ER Calcium Modulated Protein (SERCaMP) assay (AID 1508630). Further: on the % scale 0 is the no-effect control and ±100 the full control effect. To be noted: SH-SY5Y GLuc-SERCaMP (Gaussia luciferase released on ER calcium loss) secretion, thapsigargin, luminescence; series mostly up to 38.4 µM. An outline of the steps: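 GLuc-SERCaMP-expressing SH-SY5Y cells, pretreated 16 h with compound, are challenged with thapsigargin to empty ER calcium stores; after 4 h, coelenterazine is added directly to the medium and luminescence is imaged.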

Assay [14] deals with Cytochrome P450 1A2 (Homo sapiens) (UniProt P05177). The assay is described as follows: p450-cyp1a2 (AID 410; calls by dose curve; further: potency means the concentration at half of the fitted maximal effect). The conditions noted are these: recombinant CYP1A2, luciferin-ME demethylation, luminescence; series mostly up to 57 µM. The gist of the method:
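Luminescent readout of luciferin formed from Luciferin-ME by human CYP1A2; data normalized against complete inhibition by 57 uM furafylline. Enzyme 20nM, substrate 100uM at Km, 100mM KPO4 buffer, 60 min reaction at room temperature.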

Assay [15] can be described thus: NFAT Signaling Pathway (AID 444; active means well fitted curve in either direction with a large enough effect, not every such curve was filed as active). To be noted: Jurkat NFAT-bla M1, carbachol, beta-lactamase ratio, 5 h; at 7.69 µM (top of the series) unless noted. The gist of the method: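 Jurkat cells with NFAT-driven β-lactamase reporter and co-expressed M1 receptor, stimulated with carbachol (final 1 uM, ~EC50), compound titration, 5 h at 37 °C. CCF4 loaded 1 h at RT; 460/530 nm ratio gave %activity and AC50.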

In assay [16] the target is Cytochrome P450 3A4 (Homo sapiens) (UniProt P08684). Nature of the assay: qHTS Assay for Inhibitors and Substrates of Cytochrome P450 3A4 (AID 884). Further: potency means the concentration at half of the fitted maximal effect; nearly all actives have a fitted effect of over 50% in size. The conditions noted are these: recombinant CYP3A4, Luciferin-PPXE luminescence; series mostly up to 57.1 µM. The gist of the method:
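20 nM human CYP3A4 with 25 uM Luciferin-PPXE (at KM) in 200 mM KPO4, preincubated 10 min with compound; NADPH regeneration started a 60 min RT reaction. Luciferin detected by luminescence, normalized to 57 uM ketoconazole as full inhibition.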

Assay [17] has the same target. Nature of the assay: qHTS Assay for Activators of Cytochrome P450 3A4 (AID 885). Further: nearly all actives have a fitted effect of over 65% in size. The conditions noted are these: recombinant CYP3A4, Luciferin-PPXE luminescence, 60 min; series mostly up to 57.1 µM. The gist of the method:
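Human CYP3A4 (20 nM) with Luciferin-PPXE at 25 uM (its KM) in 200 mM KPO4; 10 min compound preincubation, then NADPH regeneration and 60 min reaction at RT. Luciferin read by luminescence; normalized to 57 uM ketoconazole full inhibition.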

A short description of assay [18]: qHTS Assay for Identification of Small Molecule Agonists for Hypoxia Response Element Signaling Pathway (AID 914; active means well fitted activation curve with a large enough effect in the signal ratio, with a control signal flat, not every such curve was filed as active; the % refers to the signal ratio; further: potency means the concentration at half of the fitted maximal effect). The conditions noted are these: ME-180 (cervical carcinoma) HRE-bla reporter, beta-lactamase ratio, CoCl2, 17 h; activation: stronger effect = higher value. The gist of the method:
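Reporter activity (beta-lactamase, CCF4 460nm/530nm ratio) in HRE-bla ME-180 cells is recorded after 17 h compound exposure with EC50 CoCl2 at 37 degrees Celsius. AC50 values come from titration data.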

Where [19] appears, read: measured here: cell count channel max response.
Where [20] appears, read: measured here: lipid channel max response.

Chain of Glucocorticoid receptor (Homo sapiens) (P04150 whole entry, looked up): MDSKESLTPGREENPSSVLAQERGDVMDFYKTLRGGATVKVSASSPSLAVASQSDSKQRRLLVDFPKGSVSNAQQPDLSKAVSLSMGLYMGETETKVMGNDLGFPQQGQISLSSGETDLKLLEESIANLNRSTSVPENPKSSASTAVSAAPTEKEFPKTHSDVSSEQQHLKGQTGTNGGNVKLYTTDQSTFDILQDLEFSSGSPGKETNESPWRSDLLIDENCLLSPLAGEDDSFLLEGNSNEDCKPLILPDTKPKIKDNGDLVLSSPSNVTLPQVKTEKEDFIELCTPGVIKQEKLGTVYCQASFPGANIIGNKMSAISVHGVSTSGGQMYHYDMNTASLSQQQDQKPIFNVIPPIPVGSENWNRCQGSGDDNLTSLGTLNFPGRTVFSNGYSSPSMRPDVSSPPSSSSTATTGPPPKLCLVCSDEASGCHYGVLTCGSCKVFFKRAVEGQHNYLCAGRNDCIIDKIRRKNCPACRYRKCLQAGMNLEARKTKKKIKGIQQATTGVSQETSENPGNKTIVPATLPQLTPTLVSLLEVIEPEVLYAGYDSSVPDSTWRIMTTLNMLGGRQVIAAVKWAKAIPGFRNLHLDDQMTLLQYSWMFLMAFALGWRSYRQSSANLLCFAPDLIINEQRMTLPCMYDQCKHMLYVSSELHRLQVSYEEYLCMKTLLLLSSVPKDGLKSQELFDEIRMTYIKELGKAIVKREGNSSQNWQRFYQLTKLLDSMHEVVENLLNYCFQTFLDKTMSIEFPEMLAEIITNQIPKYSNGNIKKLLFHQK
Chain of Cytochrome P450 3A4 (Homo sapiens) (P08684 whole entry, looked up): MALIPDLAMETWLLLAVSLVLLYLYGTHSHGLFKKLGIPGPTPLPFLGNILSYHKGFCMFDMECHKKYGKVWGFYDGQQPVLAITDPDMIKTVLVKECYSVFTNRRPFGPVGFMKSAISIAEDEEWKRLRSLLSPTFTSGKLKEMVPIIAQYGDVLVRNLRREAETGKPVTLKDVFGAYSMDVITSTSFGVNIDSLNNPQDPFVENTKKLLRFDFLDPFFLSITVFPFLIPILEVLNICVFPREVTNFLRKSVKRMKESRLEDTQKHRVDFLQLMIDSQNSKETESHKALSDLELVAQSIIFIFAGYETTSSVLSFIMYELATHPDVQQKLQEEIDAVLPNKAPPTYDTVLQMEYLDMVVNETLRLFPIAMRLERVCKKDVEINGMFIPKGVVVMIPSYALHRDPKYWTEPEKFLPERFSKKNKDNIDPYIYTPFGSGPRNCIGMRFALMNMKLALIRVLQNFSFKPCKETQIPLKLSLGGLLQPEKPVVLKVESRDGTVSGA
Chain of Ubiquitin carboxyl-terminal hydrolase 1 (Homo sapiens) (O94782 whole entry, looked up): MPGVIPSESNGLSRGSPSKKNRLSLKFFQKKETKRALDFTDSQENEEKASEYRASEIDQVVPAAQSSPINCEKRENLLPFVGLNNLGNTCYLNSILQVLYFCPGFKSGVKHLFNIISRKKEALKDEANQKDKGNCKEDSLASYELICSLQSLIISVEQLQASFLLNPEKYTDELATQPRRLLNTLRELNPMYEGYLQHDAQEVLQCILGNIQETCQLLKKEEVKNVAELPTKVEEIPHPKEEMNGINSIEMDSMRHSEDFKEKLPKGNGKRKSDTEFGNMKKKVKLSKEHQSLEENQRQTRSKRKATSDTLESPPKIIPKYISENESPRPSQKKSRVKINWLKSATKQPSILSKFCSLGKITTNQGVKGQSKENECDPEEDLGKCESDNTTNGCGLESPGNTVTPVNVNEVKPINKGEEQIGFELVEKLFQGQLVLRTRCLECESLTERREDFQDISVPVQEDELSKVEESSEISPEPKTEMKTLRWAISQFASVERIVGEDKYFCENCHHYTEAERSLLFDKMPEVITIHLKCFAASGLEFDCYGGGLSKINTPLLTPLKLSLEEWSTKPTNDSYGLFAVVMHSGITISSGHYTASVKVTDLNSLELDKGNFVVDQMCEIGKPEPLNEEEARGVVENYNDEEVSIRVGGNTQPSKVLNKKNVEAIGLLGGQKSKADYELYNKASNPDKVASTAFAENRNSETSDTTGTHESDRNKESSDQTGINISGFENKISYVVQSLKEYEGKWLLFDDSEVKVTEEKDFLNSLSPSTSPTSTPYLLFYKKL
Chain of Dual specificity protein kinase CLK4 (Homo sapiens) (Q9HAZ1 whole entry, looked up): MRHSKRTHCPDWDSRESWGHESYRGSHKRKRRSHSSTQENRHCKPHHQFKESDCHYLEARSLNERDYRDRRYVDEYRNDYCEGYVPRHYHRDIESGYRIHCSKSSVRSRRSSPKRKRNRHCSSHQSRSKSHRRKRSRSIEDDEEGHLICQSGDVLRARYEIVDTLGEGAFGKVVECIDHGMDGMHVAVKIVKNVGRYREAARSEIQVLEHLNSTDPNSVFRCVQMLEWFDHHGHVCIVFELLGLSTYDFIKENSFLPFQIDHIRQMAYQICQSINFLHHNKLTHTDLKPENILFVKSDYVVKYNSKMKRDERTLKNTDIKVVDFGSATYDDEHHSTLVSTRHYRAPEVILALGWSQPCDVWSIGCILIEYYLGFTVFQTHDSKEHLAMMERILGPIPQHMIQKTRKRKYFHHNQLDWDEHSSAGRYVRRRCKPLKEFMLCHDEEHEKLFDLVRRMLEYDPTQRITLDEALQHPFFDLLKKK
Chain of Lysosomal acid glucosylceramidase (Homo sapiens) (P04062 whole entry, looked up): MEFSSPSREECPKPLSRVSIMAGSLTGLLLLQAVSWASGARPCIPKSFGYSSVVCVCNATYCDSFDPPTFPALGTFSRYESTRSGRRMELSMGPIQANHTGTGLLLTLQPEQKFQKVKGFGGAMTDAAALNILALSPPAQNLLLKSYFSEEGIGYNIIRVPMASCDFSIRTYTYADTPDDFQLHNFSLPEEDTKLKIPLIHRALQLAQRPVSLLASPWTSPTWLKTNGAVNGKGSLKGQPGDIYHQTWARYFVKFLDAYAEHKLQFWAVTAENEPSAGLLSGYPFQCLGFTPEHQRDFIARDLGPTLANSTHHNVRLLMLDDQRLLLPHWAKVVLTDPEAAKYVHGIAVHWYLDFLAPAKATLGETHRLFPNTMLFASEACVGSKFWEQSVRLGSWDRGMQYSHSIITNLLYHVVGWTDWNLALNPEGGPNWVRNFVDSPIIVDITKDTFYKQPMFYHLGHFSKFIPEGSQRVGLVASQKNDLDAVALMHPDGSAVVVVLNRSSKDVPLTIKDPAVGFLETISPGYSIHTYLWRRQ
Chain of 3',5'-cyclic-AMP phosphodiesterase 4B (Homo sapiens) (Q07343 whole entry, looked up): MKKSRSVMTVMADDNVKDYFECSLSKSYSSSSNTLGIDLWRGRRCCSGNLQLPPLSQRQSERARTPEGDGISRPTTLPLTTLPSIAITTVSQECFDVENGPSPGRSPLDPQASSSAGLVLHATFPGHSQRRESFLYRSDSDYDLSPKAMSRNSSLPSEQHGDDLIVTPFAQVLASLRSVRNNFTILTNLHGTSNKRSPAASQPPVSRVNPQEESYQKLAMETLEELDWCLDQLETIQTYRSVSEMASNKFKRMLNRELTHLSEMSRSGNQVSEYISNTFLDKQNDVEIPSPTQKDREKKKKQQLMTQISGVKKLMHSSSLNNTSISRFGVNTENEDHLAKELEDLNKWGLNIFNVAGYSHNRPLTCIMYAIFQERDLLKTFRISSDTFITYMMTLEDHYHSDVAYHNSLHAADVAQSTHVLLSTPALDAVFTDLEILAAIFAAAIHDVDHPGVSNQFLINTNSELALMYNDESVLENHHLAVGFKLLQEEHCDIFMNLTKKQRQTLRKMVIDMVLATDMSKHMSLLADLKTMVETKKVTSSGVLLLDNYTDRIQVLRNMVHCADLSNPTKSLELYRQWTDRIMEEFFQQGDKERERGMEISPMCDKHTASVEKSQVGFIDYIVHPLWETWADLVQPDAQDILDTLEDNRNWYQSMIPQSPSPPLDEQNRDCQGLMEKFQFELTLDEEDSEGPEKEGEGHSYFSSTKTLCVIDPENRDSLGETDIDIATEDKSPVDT
Chain of Cytochrome P450 1A2 (Homo sapiens) (P05177 whole entry, looked up): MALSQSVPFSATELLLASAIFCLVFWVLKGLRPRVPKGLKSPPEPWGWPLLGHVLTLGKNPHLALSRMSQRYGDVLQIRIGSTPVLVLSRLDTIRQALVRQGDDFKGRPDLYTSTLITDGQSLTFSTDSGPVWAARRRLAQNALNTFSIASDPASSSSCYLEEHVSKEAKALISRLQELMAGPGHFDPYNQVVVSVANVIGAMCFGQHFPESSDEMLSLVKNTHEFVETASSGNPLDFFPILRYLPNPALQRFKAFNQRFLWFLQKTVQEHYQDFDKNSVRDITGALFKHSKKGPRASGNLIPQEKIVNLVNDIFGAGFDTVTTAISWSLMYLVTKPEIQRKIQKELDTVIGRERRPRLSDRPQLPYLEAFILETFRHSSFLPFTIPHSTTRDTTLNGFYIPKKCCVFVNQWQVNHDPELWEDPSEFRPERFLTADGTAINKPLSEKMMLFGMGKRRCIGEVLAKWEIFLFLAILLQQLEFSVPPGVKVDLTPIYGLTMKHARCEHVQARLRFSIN

For `COc1cccc(Cn2c(=O)c(C)nc3cnc(Nc4ccccc4)nc32)c1`, the Potency in [1] was > 11.4 µM (inactive); in assay [4], > 9.22 µM (inactive); in [5], > 46 µM (inactive). Besides, the activity change, negative = inhibition in assay [2] is -15.3% (inactive); in assay [8], 0.284% (inactive). Further, the activity, negative = inhibition in [3] was -3.72% (inactive). In addition, in assay [6], the compound was called inactive. Further, the Potency result in assay [7], in [9], in assay [10], in assay [11], in assay [12] and in assay [13] was “inactive” in each case. Also, the max response was found to be 11.6% in assay [8] (setting [19]) and 9.21% in [8] (setting [20]).
Regarding `CN1CCN(c2ncc3nc(-c4cc(F)cc(F)c4)c(=O)n(Cc4cccs4)c3n2)CC1`, the Potency is > 11.4 µM (inactive) in assay [1], 6.31 µM (active) in assay [14], > 9.22 µM (inactive) in assay [4] and > 46 µM (inactive) in assay [5]. In addition, the outcome in assay [6] was inactive. In addition, the Potency entry in assay [7], in assay [9], in assay [10], in assay [11], in assay [12] and in [13] was “inactive” in each case. Moreover, the activity change, negative = inhibition in [8] is -9.14% (inactive). Also, the max response in [8] (setting [19]) came to 17.2%; in assay [8] (setting [20]), 3.46%.
Regarding `COc1cccc(Nc2ncc3nc(C)c(=O)n(Cc4cccs4)c3n2)c1`, the Potency in assay [1] was > 11.4 µM (inactive); in assay [14], 2.51 µM (active); in assay [4] it was > 9.22 µM (inactive); in assay [5], > 46 µM (inactive); in [16], 3.98 µM (active). Moreover, the activity change, negative = inhibition in assay [15] is -29.6% (inactive); in assay [8], -16.2% (inactive). Further, in [3], the activity, negative = inhibition was -12.1% (inactive). Moreover, the compound was called inactive in assay [6]. Besides, the Potency result in assay [17], in [9], in assay [10], in assay [11], in assay [12] and in [13] was “inactive” each time. The max response in assay [8] (setting [19]) was 12.9%; in assay [8] (setting [20]), -8.07%.
With `CN(C)c1ncc2nc(-c3ccccc3)c(=O)n(Cc3ccc(F)cc3)c2n1`, the Potency was > 11.4 µM (inactive) in [1]; 12.6 µM (active) in assay [14]; > 9.22 µM (inactive) in assay [4]; > 46 µM (inactive) in assay [5]; 0.501 µM (active) in assay [18]. In addition, the activity, negative = inhibition in [3] is 178% [activator] (active). In addition, the Potency entry in assay [7], in assay [9], in assay [10], in assay [11], in assay [12] and in assay [13] was “inactive” throughout. The activity change, negative = inhibition in assay [8] is 0.549% (inactive). In addition, the max response in assay [8] (setting [19]) came to 7.88%; in assay [8] (setting [20]), 4.69%.
Turning to `CN(C)c1ncnc2ccc(-c3ccoc3)cc12`, the Potency in [1] is > 11.4 µM (inactive); in [14], 0.794 µM (active); in assay [5] it was > 46 µM (inactive); in assay [9], 0.501 µM (active); in assay [10], 0.562 µM (active); in assay [11] it was 0.178 µM (active). The results for the activity change, negative = inhibition in assay [15] and in assay [8] were 1.35% (inactive) and 1.41% (inactive), respectively. The activity, negative = inhibition in assay [3] was -10.6% (inactive). Also, in assay [6], the result was inactive. Also, the Potency entry in [17], in assay [12] and in assay [13] was “inactive” in each case. Also, the max response in assay [8] (setting [19]) turned out to be 30.5%; in [8] (setting [20]), 29.1%.
`COCCNc1ncnc2ccc(-c3cccnc3)cc12`: the Potency in assay [1] is > 11.4 µM (inactive); in assay [14] it was 0.2 µM (active); in assay [4], > 46 µM (inactive); in [5], > 46 µM (inactive); in assay [9], 12.6 µM (active); in [10], 12.6 µM (active). Further, the Potency in assay [11] is 10 µM (active). Besides, the activity, negative = inhibition in [3] is 18% (inactive). The compound was classed as inactive in assay [6]. Besides, the Potency entry in assay [7], in assay [17], in [12] and in assay [13] was “inactive” in each case. In addition, in [8], the activity change, negative = inhibition is 5.11% (inactive). Moreover, the max response was -1.43% in [8] (setting [19]) and -8.04% in [8] (setting [20]).
